# From the supplement of paper PMC4022240
# ± gives the standard deviation.
# T1: HaloTag-ATRX ADD domain (163-292)
# T1 chain: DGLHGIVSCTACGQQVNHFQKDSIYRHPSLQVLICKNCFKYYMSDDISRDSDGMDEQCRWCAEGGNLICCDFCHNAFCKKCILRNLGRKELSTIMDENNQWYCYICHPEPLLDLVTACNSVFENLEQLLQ
# Tests used:
# Test in all cases: peptide microarray binding signal (635 nm), min-max normalized on array (fraction of array maximum); higher = stronger binding
# Conditions in all cases: peptide region: H3 5-17
# [1] = target: T1, HaloTag-ATRX ADD domain (163-292)
# In short: (§1)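 Two probe formats were used for 1 h at 4°C: biotin-labelled HaloTag reader fusions (10 nM to 1 μM) with streptavidin-Alexa Fluor 647, and rabbit histone antibodies (1:10,000 to 1:2,000) with anti-rabbit Alexa 647. Both were applied to nitrocellulose arrays of histone 13-mer peptide–cellulose conjugates printed in triplicate with a Cy3 tracer and blocked overnight at 4°C. Signal was read at 635 nm and misprints at 532 nm on an Axon GenePix 4000B. Binding signal is expressed as the triplicate-spot mean intensity, min-max scaled for each library.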
# [2] = target: HaloTag-ING2 PHD (mouse Ing2 200-280)
# In short: as §1
# [3] = target: anti-H3K4me3 antibody ab8580
# In short: as §1
# [4] = target: anti-H3K9me3 antibody ab8898
# In short: as §1
# [5] = peptide modifications: H3K14me2, binder concentration: 1:2,000 dilution
# [6] = peptide modifications: H3K14me2, binder concentration: 1:10,000 dilution
# [7] = peptide modifications: H3R8me1 H3K9ac, binder concentration: 1:2,000 dilution
# [8] = peptide modifications: H3R8me1 H3K9ac, binder concentration: 1:10,000 dilution
# [9] = peptide modifications: H3R8cit H3T11ph, binder concentration: 1:2,000 dilution
# [10] = peptide modifications: H3R8cit H3T11ph, binder concentration: 1:10,000 dilution
# [11] = peptide modifications: H3K14me3, binder concentration: 1:2,000 dilution
# [12] = peptide modifications: H3K14me3, binder concentration: 1:10,000 dilution
# [13] = peptide modifications: H3R8me1, binder concentration: 1:2,000 dilution
# [14] = peptide modifications: H3R8me1, binder concentration: 1:10,000 dilution
# [15] = peptide modifications: H3R8me1 H3K9me2, binder concentration: 1:2,000 dilution
# [16] = peptide modifications: H3R8me1 H3K9me2, binder concentration: 1:10,000 dilution
# [17] = peptide modifications: H3R8cit, binder concentration: 1:2,000 dilution
# [18] = peptide modifications: H3R8cit, binder concentration: 1:10,000 dilution
# [19] = peptide modifications: H3K14ac, binder concentration: 1:2,000 dilution
# [20] = peptide modifications: H3K14ac, binder concentration: 1:10,000 dilution
# [21] = peptide modifications: H3K9me3 H3S10ph, binder concentration: 1:2,000 dilution
# [22] = peptide modifications: H3K9me3 H3S10ph, binder concentration: 1:10,000 dilution
# [23] = peptide modifications: H3K9me3 H3K14me2, binder concentration: 1:2,000 dilution
# [24] = peptide modifications: H3K9me3 H3K14me2, binder concentration: 1:10,000 dilution
binder,measurement,setting,value
QTARKSTGGKAPR [H3 5-17 Q T A R K S T G G Kme2 A P R],peptide microarray binding signal,"[1]; peptide modifications: H3K14me2, binder concentration: 50 nM",0.00956 ± 0.00084
same,peptide microarray binding signal,"[1]; peptide modifications: H3K14me2, binder concentration: 500 nM",0.0335 ± 0.0014
same,peptide microarray binding signal,"[2]; peptide modifications: H3K14me2, binder concentration: 10 nM",0.0584 ± 0.011
same,peptide microarray binding signal,"[2]; peptide modifications: H3K14me2, binder concentration: 100 nM",0.077 ± 0.0071
same,peptide microarray binding signal,[3]; [5],0.044 ± 0.004
same,peptide microarray binding signal,[3]; [6],0.0224 ± 0.0035
same,peptide microarray binding signal,[4]; [5],0.0137 ± 0.00078
same,peptide microarray binding signal,[4]; [6],0.00715 ± 0.00071
QTARKSTGGKAPR [H3 5-17 Q T A Rme Kac S T G G K A P R],peptide microarray binding signal,"[1]; peptide modifications: H3R8me1 H3K9ac, binder concentration: 50 nM",0.0137 ± 0.00035
same,peptide microarray binding signal,"[1]; peptide modifications: H3R8me1 H3K9ac, binder concentration: 500 nM",0.0307 ± 0.0019
same,peptide microarray binding signal,"[2]; peptide modifications: H3R8me1 H3K9ac, binder concentration: 10 nM",0.0479 ± 0.004
same,peptide microarray binding signal,"[2]; peptide modifications: H3R8me1 H3K9ac, binder concentration: 100 nM",0.0783 ± 0.0015
same,peptide microarray binding signal,[3]; [7],0.0231 ± 0.0043
same,peptide microarray binding signal,[3]; [8],0.0272 ± 0.0053
same,peptide microarray binding signal,[4]; [7],0.0277 ± 0.0029
same,peptide microarray binding signal,[4]; [8],0.0205 ± 0.00081
QTARKSTGGKAPR [H3 5-17 Q T A Rcit K S Tph G G K A P R],peptide microarray binding signal,"[1]; peptide modifications: H3R8cit H3T11ph, binder concentration: 50 nM",0.00404 ± 0.00028
same,peptide microarray binding signal,"[1]; peptide modifications: H3R8cit H3T11ph, binder concentration: 500 nM",0.0123 ± 0.0011
same,peptide microarray binding signal,"[2]; peptide modifications: H3R8cit H3T11ph, binder concentration: 10 nM",0.0179 ± 0.0072
same,peptide microarray binding signal,"[2]; peptide modifications: H3R8cit H3T11ph, binder concentration: 100 nM",0.0242 ± 0.0054
same,peptide microarray binding signal,[3]; [9],0.00285 ± 4.3e-05
same,peptide microarray binding signal,[3]; [10],0.002511 ± 2.2e-05
same,peptide microarray binding signal,[4]; [9],0.00142 ± 0.00018
same,peptide microarray binding signal,[4]; [10],0.00115 ± 2e-05
QTARKSTGGKAPR [H3 5-17 Q T A R K S T G G Kme3 A P R],peptide microarray binding signal,"[1]; peptide modifications: H3K14me3, binder concentration: 50 nM",0.00931 ± 0.00042
same,peptide microarray binding signal,"[1]; peptide modifications: H3K14me3, binder concentration: 500 nM",0.0186 ± 0.0016
same,peptide microarray binding signal,"[2]; peptide modifications: H3K14me3, binder concentration: 10 nM",0.0256 ± 0.00028
same,peptide microarray binding signal,"[2]; peptide modifications: H3K14me3, binder concentration: 100 nM",0.0377 ± 0.0028
same,peptide microarray binding signal,[3]; [11],0.0987 ± 0.029
same,peptide microarray binding signal,[3]; [12],0.0663 ± 0.0053
same,peptide microarray binding signal,[4]; [11],0.0574 ± 0.00077
same,peptide microarray binding signal,[4]; [12],0.0328 ± 0.0018
QTARKSTGGKAPR [H3 5-17 Q T A Rme K S T G G K A P R],peptide microarray binding signal,"[1]; peptide modifications: H3R8me1, binder concentration: 50 nM",0.00589 ± 0.00021
same,peptide microarray binding signal,"[1]; peptide modifications: H3R8me1, binder concentration: 500 nM",0.00448 ± 0.00015
same,peptide microarray binding signal,"[2]; peptide modifications: H3R8me1, binder concentration: 10 nM",0.0037 ± 7.9e-05
same,peptide microarray binding signal,"[2]; peptide modifications: H3R8me1, binder concentration: 100 nM",0.00262
same,peptide microarray binding signal,[3]; [13],0.0014 ± 0.00011
same,peptide microarray binding signal,[3]; [14],0.00417 ± 0.00061
same,peptide microarray binding signal,[4]; [13],0.00305 ± 0.00038
same,peptide microarray binding signal,[4]; [14],0.00755 ± 0.00014
QTARKSTGGKAPR [H3 5-17 Q T A Rme Kme2 S T G G K A P R],peptide microarray binding signal,"[1]; peptide modifications: H3R8me1 H3K9me2, binder concentration: 50 nM",0.00934 ± 0.00073
same,peptide microarray binding signal,"[1]; peptide modifications: H3R8me1 H3K9me2, binder concentration: 500 nM",0.0296 ± 0.00077
same,peptide microarray binding signal,"[2]; peptide modifications: H3R8me1 H3K9me2, binder concentration: 10 nM",0.0501 ± 0.013
same,peptide microarray binding signal,"[2]; peptide modifications: H3R8me1 H3K9me2, binder concentration: 100 nM",0.0426 ± 0.0023
same,peptide microarray binding signal,[3]; [15],0.0281 ± 0.0026
same,peptide microarray binding signal,[3]; [16],0.0231 ± 0.00029
same,peptide microarray binding signal,[4]; [15],0.175 ± 0.029
same,peptide microarray binding signal,[4]; [16],0.0879 ± 0.0073
QTARKSTGGKAPR [H3 5-17 Q T A Rcit K S T G G K A P R],peptide microarray binding signal,"[1]; peptide modifications: H3R8cit, binder concentration: 50 nM",0.0063 ± 0.00069
same,peptide microarray binding signal,"[1]; peptide modifications: H3R8cit, binder concentration: 500 nM",0.00719 ± 0.0018
same,peptide microarray binding signal,"[2]; peptide modifications: H3R8cit, binder concentration: 10 nM",0.0115 ± 0.0029
same,peptide microarray binding signal,"[2]; peptide modifications: H3R8cit, binder concentration: 100 nM",0.00574 ± 0.00039
same,peptide microarray binding signal,[3]; [17],0.00504 ± 0.0019
same,peptide microarray binding signal,[3]; [18],0.0142 ± 0.0043
same,peptide microarray binding signal,[4]; [17],0.00642 ± 0.0027
same,peptide microarray binding signal,[4]; [18],0.00588 ± 0.00093
QTARKSTGGKAPR [H3 5-17 Q T A R K S T G G Kac A P R],peptide microarray binding signal,"[1]; peptide modifications: H3K14ac, binder concentration: 50 nM",0.01348 ± 6.3e-05
same,peptide microarray binding signal,"[1]; peptide modifications: H3K14ac, binder concentration: 500 nM",0.0307 ± 0.0021
same,peptide microarray binding signal,"[2]; peptide modifications: H3K14ac, binder concentration: 10 nM",0.0491 ± 0.007
same,peptide microarray binding signal,"[2]; peptide modifications: H3K14ac, binder concentration: 100 nM",0.0789 ± 0.0089
same,peptide microarray binding signal,[3]; [19],0.0163 ± 0.0012
same,peptide microarray binding signal,[3]; [20],0.0226 ± 0.0018
same,peptide microarray binding signal,[4]; [19],0.0103 ± 0.00042
same,peptide microarray binding signal,[4]; [20],0.00657 ± 0.0006
QTARKSTGGKAPR [H3 5-17 Q T A R Kme3 Sph T G G K A P R],peptide microarray binding signal,"[1]; peptide modifications: H3K9me3 H3S10ph, binder concentration: 50 nM",0.005862 ± 5.4e-05
same,peptide microarray binding signal,"[1]; peptide modifications: H3K9me3 H3S10ph, binder concentration: 500 nM",0.0171 ± 0.00064
same,peptide microarray binding signal,"[2]; peptide modifications: H3K9me3 H3S10ph, binder concentration: 10 nM",0.00358 ± 0.00073
same,peptide microarray binding signal,"[2]; peptide modifications: H3K9me3 H3S10ph, binder concentration: 100 nM",0.0227 ± 0.0053
same,peptide microarray binding signal,[3]; [21],0.00466 ± 0.0006
same,peptide microarray binding signal,[3]; [22],0.00913 ± 0.0042
same,peptide microarray binding signal,[4]; [21],0.362 ± 0.11
same,peptide microarray binding signal,[4]; [22],0.273 ± 0.078
QTARKSTGGKAPR [H3 5-17 Q T A R Kme3 S T G G Kme2 A P R],peptide microarray binding signal,"[1]; peptide modifications: H3K9me3 H3K14me2, binder concentration: 50 nM",0.0125 ± 0.00061
same,peptide microarray binding signal,"[1]; peptide modifications: H3K9me3 H3K14me2, binder concentration: 500 nM",0.0226 ± 0.0018
same,peptide microarray binding signal,"[2]; peptide modifications: H3K9me3 H3K14me2, binder concentration: 10 nM",0.0179 ± 0.0015
same,peptide microarray binding signal,"[2]; peptide modifications: H3K9me3 H3K14me2, binder concentration: 100 nM",0.0366 ± 0.016
same,peptide microarray binding signal,[3]; [23],0.117 ± 0.017
same,peptide microarray binding signal,[3]; [24],0.082 ± 0.012
same,peptide microarray binding signal,[4]; [23],0.869 ± 0.044
same,peptide microarray binding signal,[4]; [24],1 ± 0.084
